Compound activity: PubChem, National Center for Advancing Translational Sciences (NCATS)
Shown are actives, neighbours in structure and some others; about 9.2% of the full set was active somewhere.
FLuc modulator – counter-screen for miR-21 project: firefly luciferase inhibitors or activators. P08659. purified FLuc, Km substrates, luminescence inhibition. Potency, µM (titrated, usually from 57.5 µM), without a hit: at the highest dose activity change, negative = inhibition, usual class: inhibitors. actives 6.9% (n = 360,000);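 note: plate controls were vehicle for no effect and reference inhibitor for full effect; nearly all actives have a fitted effect of over 55% in size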
Target sequence (P08659 whole entry, looked up): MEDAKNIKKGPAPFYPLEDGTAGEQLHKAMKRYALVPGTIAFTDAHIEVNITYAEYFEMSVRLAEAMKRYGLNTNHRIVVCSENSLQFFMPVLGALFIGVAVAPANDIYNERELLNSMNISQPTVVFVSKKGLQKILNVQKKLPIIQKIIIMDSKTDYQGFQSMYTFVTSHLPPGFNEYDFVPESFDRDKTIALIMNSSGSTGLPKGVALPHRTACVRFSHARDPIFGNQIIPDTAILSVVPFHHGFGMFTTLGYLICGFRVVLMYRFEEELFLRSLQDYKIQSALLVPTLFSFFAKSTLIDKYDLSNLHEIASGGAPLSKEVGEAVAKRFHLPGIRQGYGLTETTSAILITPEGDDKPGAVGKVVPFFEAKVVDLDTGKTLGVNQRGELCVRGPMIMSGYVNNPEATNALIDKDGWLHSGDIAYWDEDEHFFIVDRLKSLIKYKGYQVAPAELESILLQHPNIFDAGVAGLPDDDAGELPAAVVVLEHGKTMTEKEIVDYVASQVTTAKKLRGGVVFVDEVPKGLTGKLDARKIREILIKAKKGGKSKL
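Biochemical qHTS of compounds, final roughly 60 µM downward over six points, against 10 nM purified firefly luciferase using Km concentrations of substrates (10 uM D-luciferin, 10 uM ATP) in Tris acetate pH 7.5 buffer; luminescence output.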
SMN2 splice up – increases expression of the SMN2 splice variant | HEK293 SMN2-luciferase splicing reporter, luminescence, 30-36 h | Potency, µM (highest dose often 46.1 µM), inactives show at the top dose activity change, positive = activation, usual class: activators | actives 2.8% (n = 210,000) | AID 1458; note: % of control where 0% means no effect; nearly all actives have a fitted effect of over 55% in size
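HEK293 cells carry an SMN2 minigene-luciferase reporter in which exon 7 inclusion puts luciferase in frame. Cells were seeded at 2000 cells/well, attached for 10-12 hours, then exposed to compounds for 30-36 hours at 37C before ONE-Glo luminescence.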
Rab9 prom act – activators of Rab9 promoter. Huh7 Rab9 promoter-luciferase reporter, luminescence, 24 h. Potency, µM (doses to about 9.22 µM), inactives show top-dose activation, negative = inhibition, actives largely listed as activators. actives 2.8% (n = 320,000). AID 485297; note: % of control where 0% means no effect; nearly all actives have a fitted effect of over 60% in size
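Luminescence from Amplite-detected luciferase (10 minutes, ambient) reports Rab9 promoter activation. Before that, stable Rab9-luciferase Huh7 cells (1500/well, reduced-serum OP-MEM I plus 10% FBS) were exposed to compound for 24 hours at 37C.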
ELG1 genotox – inducers of genotoxicity in HEK293T ELG1-luciferase cells. HEK293T ELG1-luciferase reporter, luminescence, 16 h. Potency, µM (doses to about 46 µM), inactives show top-dose activity change, positive = activation, actives largely listed as activators. actives 1.3% (n = 330,000); note: % of control where 0% means no effect; nearly all actives have a fitted effect of over 60% in size
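HEK293T cells expressing luciferase-tagged ELG1 were exposed to compound or DMSO vehicle for 16 hr at 37 °C and 5% CO2. Luciferase activity was then measured with ONE-Glo after 30 min at room temperature.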
NPC1 promoter act – activators of NPC1 promoter; Huh7 NPC1 promoter luciferase reporter, 24 h; Potency, µM (doses to about 9.22 µM), for the others: top-dose activation, usual class: activators; actives 2.4% (n = 320,000); note: % of control where 0% means no effect; nearly all actives have a fitted effect of over 60% in size
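In 1536-well qHTS, Huh7 cells harboring an NPC1 promoter–luciferase construct received compound for 24 h; activation was quantified by luminescence following luciferase reagent addition.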
ELG1 repair inh – blocks ELG1-dependent DNA repair in HEK293T cells. Potency, µM (titrated, usually from 46.1 µM), for the others: at the top dose activity change, negative = inhibition, usual class: inhibitors. HEK293T ELG1-luciferase reporter, luminescence, 16 h; DNA damage induced by 5-fluorouridine. actives 2.3% (n = 330,000). AID 504467; note: % is set by controls: 0 for no effect and ±100 for the full control effect; nearly all actives have a fitted effect of over 55% in size
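Quantitative HTS, concentration-response format. 2,000 cells/well co-treated with 5-fluorouridine and compound, 16 hr in 5% CO2 at 37 °C; ONE-Glo luminescence read after 30 min.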
Numbers without * were called inactive; ? = inconclusive; . = no result shown; [ ] = dose if it differs, or a comment. Calls come from the whole dose curve; as a rule, active = well fitted curve in the direction sought with a large enough effect; inconclusive = small, poorly fitted or top-dose-only effect, or another doubt; inactive = no such curve, though single readings can be large; an effect the other way counts as inactive or inconclusive. Potency is the fitted concentration of half-maximal effect.

SMILES	FLuc modulator	SMN2 splice up	Rab9 prom act	ELG1 genotox	NPC1 promoter act	ELG1 repair inh
CCOc1ccc(N=Cc2c(C)[nH]n(-c3nc4ccccc4[nH]3)c2=O)cc1	8.49µM*	11.5%	?	3.4%	25.1%	?
Cc1ccccc1Nc1c(-c2ccncc2)nc2ccc(Cl)cn12	-4.5%	10µM*	12.2%	-8.9%	-6.8%	-6.9%
Cc1ccc(NC(=O)Nc2ccc(Cl)cc2)c(Br)c1	-20.6%	?	?	?	22.2%	?
CCOC(=O)COc1ccccc1/C=N\NC(=O)c1cc2c(ccc3ccccc32)o1	23.9µM*	.	0.1%	-0.6%	-4.1%	-15.5%
CC(=O)Oc1ccc(C(=O)Cc2ccc3ccccc3n2)c(O)c1C	5.36µM*	?	?	?	?	?
CC(OC(=O)c1ccccc1C(=O)N(C)c1ccccc1)C(=O)Nc1ccc(C(N)=O)cc1 (stereo not drawn)	-1.7%	.	1.9%	1.7%	6.5%	13.2%
CCOC(=O)c1ccc(Nc2c(-c3ccc(N(C)C)cc3)nc3nc[nH]n23)cc1	-15.6%	.	.	.	.	.
S=C(NCc1ccco1)Nc1ccc(Cl)cc1Cl	?	-23.8%	19.4%	16.9%	16.3%	?
CCOC(=O)C(CC)N1CCN(Cc2ccc(F)cc2)C(=O)C1=O (stereo not drawn)	0.5%	.	.	.	.	.
CCOCCCNc1nc2c(S(=O)(=O)c3ccc(CC)cc3)nnn2c2ccc(Cl)cc12	4.8%	-2.2%	.	.	.	.
COc1ccccc1NC(=S)N1CCC(c2nc3cc(C)c(C)cc3[nH]2)CC1	13.5µM*	-1.4%	21.9%	5.6%	4.3%	-1.4%
COc1ccccc1C(=O)NCCCNc1ccc([N+](=O)[O-])cc1	-3.0%	-4.8%	-7.0%	-4.4%	0.6%	-18.1%
COC(=O)Nc1nnc(-c2ccccc2OC)s1	10.7µM*	.	2.24µM*	?	3.55µM*	?
CCc1ccc(-c2nc(SCC(=O)NCCOC)c(-c3ccc(C)cc3)[nH]2)cc1	-12.8%	10.3%	.	.	.	.
Cc1cccc(NC(=O)Nc2ccccn2)c1C	9.53µM*	.	3.98µM*	13.0%	?	?
O=C(COC(=O)c1cccc(O)c1)c1ccccc1	?	.	20.3%	?	-0.3%	?
CO[C@]1(NC(=O)[C@H](C(=O)O)c2ccc(O)cc2)C(=O)N2C(C(=O)O)=C(CSc3nnnn3C)CO[C@H]21	.	1.5%[20.6 µM]	.	.	.	.
Cc1cc2ccccn2c1C(=O)Nc1cccc(Cl)c1	13.5µM*	26.6%	28.0%	12.4%	-18.1%	?
COc1ccc(NC(=O)Nc2ccc(OC)cc2)cc1	-22.1%	?	2.24µM*	?	2.82µM*	?
c1ccc(-c2onc(-c3ccco3)c2-c2ccc3[nH]ccc3c2)cc1	19µM*	.	4.4%	-2.3%	-1.4%	11.9%
COc1ccc(C(=O)Nc2ccc(OCC(=O)N3CCOCC3)cc2)c(OC)c1OC	13.5µM*	.	7.2%	10.9%	-1.0%	?
COc1ccc(CNC(=O)Cn2c(=O)c3cccn3c3cccnc32)cc1	-2.3%	.	.	.	.	.
CC(=O)OCc1cnc(C)c2oc(=O)c(C(=O)Nc3cc(F)ccc3C)cc12	0.1%	-2.7%	.	.	.	.
CCOc1ccc(Nc2cc(C)nc3nncn23)cc1	-7.9%	16.4%	.	.	.	.
Nc1[nH]nc2nc(N3CCCC3)nc(-c3ccccc3)c12	1.9%	-4.6%	-1.5%	2.8%	5.3%	-1.5%
SMILES	FLuc modulator	SMN2 splice up	Rab9 prom act	ELG1 genotox	NPC1 promoter act	ELG1 repair inh
O=C(N/N=C/c1ccccc1OC(=O)c1ccc2c(c1)OCO2)c1ccccc1	?	.	-7.4%	?	-0.3%	?
CC(CNC(=O)c1ccc(Cn2c(SCc3ccccc3)nc3cccnc32)cc1)c1ccccc1 (stereo not drawn)	4.78µM*	.	.	.	.	.
Cc1cc(NC(=O)/C=C/c2ccccc2Cl)n(-c2nc3ccccc3[nH]2)n1	1.35µM*	11.2µM*	2µM*	6.8%	?	?
CC(C)NC(=O)c1ccccc1NC(=O)C1COc2ccccc2O1 (stereo not drawn)	7.2%	-44.0%	-5.1%	-5.8%	-3.6%	20.6µM*
Cc1cc2nc(-c3ccc(SCc4ccc(C#N)cc4)nc3)[nH]c2cc1C	5.36µM*	-25.8%	-2.6%	0.6%	-2.6%	?
Cc1csc(NC(=O)c2cc(C)on2)n1	10.7µM*	.	2.24µM*	?	2.24µM*	?
C/C=C(\C)C(=O)N1CC2(CC(c3cccc(NC(=O)COc4ccc(Cl)cc4)c3)=NO2)C[C@@H]1C(N)=O (stereo partly drawn)	15.1µM*	.	-7.1%	-0.2%	-6.5%	-1.5%
C=CCOC(=O)CCCCCCCC	-0.9%	-19.4%	-5.1%	0.0%	2.5%	-22.5%
CCOC(=O)N1CCC(NC(=O)c2ccc3c(c2)N(Cc2ccccc2)C(=O)c2ccccc2S3(=O)=O)CC1	-7.7%	3.0%	.	.	.	.
Cc1ccc(NC(=O)CCNS(=O)(=O)c2ccc3c(c2)CCN3C(=O)C2CC2)c(Cl)c1	-0.8%	.	.	.	.	.
COc1ccc(-c2nnn(Cc3ccccc3)n2)cc1	21.3µM*	.	3.16µM*	?	?	?
COc1cc(/C=N/NC(=O)c2cccc(NC(=O)c3ccccc3Cl)c2)ccc1O	15.1µM*	-6.6%	-4.6%	-9.3%	4.9%	?
Cc1cccc(OCC(=O)NCC(=O)N/N=C/c2cc(Br)cc(Br)c2O)c1	-4.2%	.	-6.2%	?	0.0%	?
COc1ccc(C(=O)CSc2nnc(-c3ccco3)n2C)cc1	-14.6%	-12.6%	-1.7%	3.5%	0.7%	3.3%
CC(C)N(Cc1ccccc1)C(=O)Cn1ncc2c([nH]c3ccccc32)c1=O	0.9%	.	.	.	.	.
COc1cc2c(cc1OC)C(C)N(C(=O)c1cccc([N+](=O)[O-])c1)CC2 (stereo not drawn)	0.4%	?	-3.4%	-8.8%	1.2%	18.3µM*
CNC(=O)/C(C#N)=C\c1ccc(CNS(=O)(=O)c2ccc(Cl)cc2)o1	0.9%	11.5%	6.2%	-2.1%	-2.7%	7.1%
Cc1cc(C(=O)CSc2nc3ccccc3o2)c(C)n1CC1CCCO1 (stereo not drawn)	1.35µM*	-89.0%	0.794µM*	2.4%	0.708µM*	?
CC1CCCN(C(=O)COC(=O)CNC(=O)c2sc3ccccc3c2Cl)C1 (stereo not drawn)	23.9µM*	.	-4.1%	-0.5%	-4.1%	13.5%
Cc1ccc(/C=c2\sc3nc(-c4cccnc4)nn3c2=O)cc1	4.78µM*	16.9%	7.5%	8.5%	9.1%	15.8%
COc1ccc(OC)c2sc(N3CCN(C(=O)c4ccc5c(c4)CCCC5)CC3)nc12	-17.6%	.	.	.	.	.
O=C(CN1CCN(C(=O)CNC(=O)c2ccc3c(c2)OCO3)CC1)Nc1ccc(F)cc1	-1.8%	.	-5.4%	-1.0%	-1.3%	1.7%
Cc1cccc(N(C)C(=O)c2cc3cc4ccc(C)cc4nc3o2)c1	15.1µM*	8.91µM*	12.8%	20.6µM*	-2.5%	?
